Data taken from PubChem BioAssay (EPA / NIEHS).
“And” between values parts separate entries of the source, which are not always exact repeats. Equal entries are not always repeated. Results filed as inconclusive are left out. More than one record can exist for a structure, and the calls need not agree. The source made the active and inactive calls. Rule for the calls, unless noted: active = hit-call score of the fitted dose curve at least 0.9, where 1 is the maximum; inactive = score below 0.9.

Columns and labels:
[1] = read-out: Pyruvate Dehydrogenase Kinase 4 (PDK4), PDK4 (gene 5166); assay: LTEA_HepaRG_PDK4: Life Technologies and Expression Analysis (LTEA) Assay for Pyruvate Dehydrogenase Kinase 4 (PDK4) using HepaRG (AID 2283525); conditions: mRNA level, 48 h; actives raise or lower the signal
Method in brief: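 In this multiplexed human HepaRG expression assay, cells are treated 48 h with test chemicals across an eight-point range starting at 100 uM. PDK4 mRNA changes, normalized to ACTB/GAPDH/POLR2A, are fitted in both directions relative to vehicle.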

[2] = read-out: NAD(P)H dehydrogenase [quinone] 1 (NQO1), NQO1 (gene 1728); assay: LTEA_HepaRG_NQO1: Life Technologies and Expression Analysis (LTEA) Assay for NAD(P)H dehydrogenase [quinone] 1 (NQO1) using HepaRG (AID 2283526); conditions: mRNA level, 48 h; actives raise or lower the signal
Method in brief: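 Differentiated human HepaRG cells in serum-free induction medium, dosed in duplicate for 48 h at 8 half-log concentrations up to 100 uM in 0.5% DMSO. NQO1 mRNA by qRT-PCR normalized to ACTB, GAPDH, POLR2A; bidirectional fit versus DMSO baseline.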

[3] = read-out: Nuclear factor erythroid 2-related factor 2 (Homo sapiens) (UniProt Q16236); assay: LTEA_HepaRG_NFE2L2: Life Technologies and Expression Analysis (LTEA) Assay for Nuclear factor erythroid 2-related factor 2 (NFE2L2) Transcription Factor using HepaRG (AID 2283527); conditions: mRNA level, 48 h; actives raise or lower the signal
Method in brief: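 Transcript level of NFE2L2 is the read-out, measured by microfluidic TaqMan qRT-PCR and normalized to three housekeeping genes. Human HepaRG cultures received test chemical for 48 h at up to 100 uM in half-log steps. Gain or loss of signal is fitted relative to 0.5% DMSO.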

[4] = read-out: Signal transducer and activator of transcription 3 (Homo sapiens) (UniProt P40763); assay: LTEA_HepaRG_STAT3: Life Technologies and Expression Analysis (LTEA) Assay for Signal transducer and activator of transcription (STAT3) using HepaRG (AID 2283529); conditions: mRNA level, 48 h; actives raise or lower the signal
Method in brief: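 Read-out is STAT3 mRNA level by qRT-PCR, normalized to three housekeeping genes, in human HepaRG liver cells treated for 48 h. Concentrations ran from 100 uM downward in half-log steps; curves were fitted for gain or loss relative to 0.5% DMSO.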

[5] = read-out: solute carrier (SLCO1B1), SLCO1B1 (gene 10599); assay: LTEA_HepaRG_SLCO1B1: Life Technologies and Expression Analysis (LTEA) Assay for solute carrier (SLCO1B1) using HepaRG (AID 2283530); conditions: mRNA level, 48 h; actives raise or lower the signal
Method in brief: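 Differentiated human HepaRG cells, plated 48 h, switched to serum-free induction medium and exposed in duplicate for 48 h to 8 half-log concentrations (top 100 uM) in 0.5% DMSO. SLCO1B1 mRNA by TaqMan qRT-PCR, normalized to ACTB/GAPDH/POLR2A.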

[6] = read-out: sulfotransferase 2A1 (SULT2A1), SULT2A1 (gene 6822); assay: LTEA_HepaRG_SULT2A1: Life Technologies and Expression Analysis (LTEA) Assay for sulfotransferase 2A1 (SULT2A1) using HepaRG (AID 2283531); conditions: mRNA level, 48 h; actives raise or lower the signal
Method in brief: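 Differentiated human HepaRG cells in serum-free induction medium were exposed for 48 h to eight half-log concentrations (top 100 uM, 0.5% DMSO). SULT2A1 mRNA was measured by qRT-PCR, normalized to ACTB, GAPDH and POLR2A, and fitted bidirectionally against DMSO.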

[7] = read-out: Transforming Growth Factor (TGFA), TGFA (gene 7039); assay: LTEA_HepaRG_TGFA: Life Technologies and Expression Analysis (LTEA) Assay for Transforming Growth Factor (TGFA) using HepaRG (AID 2283532); conditions: mRNA level, 48 h; actives raise or lower the signal
Method in brief: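 HepaRG (human liver line), 48 h exposure, 8 conc. half-log down from 100 uM, 0.5% DMSO vehicle, duplicates; serum-free induction medium. TGFA mRNA by TaqMan qRT-PCR, ACTB/GAPDH/POLR2A normalization; gain/loss fit vs DMSO.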

[8] = read-out: Transforming Growth Factor (TGFB1), TGFB1 (gene 7040); assay: LTEA_HepaRG_TGFB1: Life Technologies and Expression Analysis (LTEA) Assay for Transforming Growth Factor (TGFB1) Transporter using HepaRG (AID 2283533); conditions: mRNA level, 48 h; actives raise or lower the signal
Method in brief: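 Differentiated human HepaRG cells in serum-free induction medium were exposed in duplicate for 48 h to eight concentrations (top 100 uM, half-log steps, 0.5% DMSO). TGFB1 mRNA was quantified by qRT-PCR, normalized to ACTB, GAPDH, POLR2A, and fitted bidirectionally against DMSO.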

TIMP1, TIMP1 (gene 7076) = assay: LTEA_HepaRG_TIMP1: Life Technologies and Expression Analysis (LTEA) Assay for TIMP1 using HepaRG (AID 2283534); conditions: mRNA level, 48 h; actives raise or lower the signal
Method in brief: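 Differentiated human HepaRG cells in serum-free induction medium were exposed 48 h to chemicals (8 half-log concentrations, top 100 uM, 0.5% DMSO). TIMP1 mRNA was quantified by TaqMan qRT-PCR, normalized to ACTB/GAPDH/POLR2A; bidirectional fit versus DMSO.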

[9] = read-out: Tumor necrosis factor receptor 1 (TNFRSF1A), TNFRSF1A (gene 7132); assay: LTEA_HepaRG_TNFRSF1A: Life Technologies and Expression Analysis (LTEA) Assay for Tumor necrosis factor receptor 1 (TNFRSF1A) using HepaRG (AID 2283535); conditions: mRNA level, 48 h; actives raise or lower the signal
Method in brief: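 Differentiated human HepaRG cells were exposed in duplicate for 48 h in serum-free induction medium to eight concentrations (top 100 uM, half-log steps, 0.5% DMSO). TNFRSF1A mRNA was quantified by qRT-PCR, normalized to ACTB, GAPDH and POLR2A, then fitted bidirectionally against DMSO.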

[10] = read-out: Thyroid Hormone Responsive (THRSP), THRSP (gene 7069); assay: LTEA_HepaRG_THRSP: Life Technologies and Expression Analysis (LTEA) Assay for Thyroid Hormone Responsive (THRSP) using HepaRG (AID 2283536); conditions: mRNA level, 48 h; actives raise or lower the signal
Method in brief: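 mRNA induction or loss relative to 0.5% DMSO vehicle was fitted bidirectionally across an eight-point curve whose highest exposure was 100 uM. Human HepaRG liver cells received chemicals in duplicate over 48 h before RNA extraction.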

[11] = read-out: Cellular tumor antigen p53 (Homo sapiens) (UniProt P04637); assay: LTEA_HepaRG_TP53: Life Technologies and Expression Analysis (LTEA) Assay for Tumor Protein P53 (TP53) using HepaRG (AID 2283537); conditions: mRNA level, 48 h; actives raise or lower the signal
Method in brief: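 Differentiated HepaRG cells in serum-free induction medium exposed 48 h in duplicate to 8 half-log concentrations, top 100 uM, 0.5% DMSO. TP53 mRNA by TaqMan qRT-PCR (Fluidigm), normalized to ACTB, GAPDH, POLR2A; fitted bidirectionally versus DMSO.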

[12] = read-out: UDP glucuronosyltransferase (UGT1A1), UGT1A1 (gene 54658); assay: LTEA_HepaRG_UGT1A1: Life Technologies and Expression Analysis (LTEA) Assay for UDP glucuronosyltransferase (UGT1A1) using HepaRG (AID 2283538); conditions: mRNA level, 48 h; actives raise or lower the signal
Method in brief: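 HepaRG cells, 0.5% DMSO vehicle, 48 h exposure in serum-free induction medium to 8-point half-log series topping at 100 uM, in duplicate. UGT1A1 mRNA by Fluidigm qRT-PCR, normalized to ACTB/GAPDH/POLR2A; bidirectional fit versus DMSO.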

[13] = read-out: UDP glucuronosyltransferase (UGT1A6), UGT1A6 (gene 54578); assay: LTEA_HepaRG_UGT1A6: Life Technologies and Expression Analysis (LTEA) Assay for UDP glucuronosyltransferase (UGT1A6) using HepaRG (AID 2283539); conditions: mRNA level, 48 h; actives raise or lower the signal
Method in brief: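 Human HepaRG cells were dosed for 48 h in serum-free induction medium with 0.5% DMSO vehicle, eight-point half-log series from 100 uM, in duplicate. UGT1A6 mRNA was measured by qRT-PCR, normalized to ACTB, GAPDH, POLR2A, and fitted bidirectionally against DMSO.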

[14] = read-out: X-box binding protein 1 (XBP1), XBP1 (gene 7494); assay: LTEA_HepaRG_XBP1: Life Technologies and Expression Analysis (LTEA) Assay for X-box binding protein 1 (XBP1) using HepaRG (AID 2283540); conditions: mRNA level, 48 h; actives raise or lower the signal
Method in brief: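 Differentiated human HepaRG cells in serum-free induction medium were exposed in duplicate for 48 h to eight half-log concentrations up to 100 uM in 0.5% DMSO. XBP1 mRNA was quantified by qRT-PCR, normalised to ACTB, GAPDH and POLR2A, with bidirectional fitting against DMSO.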

[15] = LTEA_HepaRG_LDH_cytotoxicity: Cytotoxicity Assessment in the Life Technologies and Expression Analysis (LTEA) Assay (AID 2283563; active = hit-call score of the fitted dose curve at least 0.9, where 1 is the maximum;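 for AC50: LDH activity released into spent culture medium as a marker of cell death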)
Method in brief: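 Differentiated human HepaRG cells, plated 48 h beforehand, were switched to serum-free induction medium and exposed for 48 h to eight half-log concentrations (top 100 uM) in 0.5% DMSO. LDH was measured in spent medium; activity was fitted relative to DMSO vehicle.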

[16] = ATG_XTT_Cytotoxicity: Cytotoxicity Assessment in the Attagene TRANS-FACTORIAL HepG2 Assay (AID 2283584; active = hit-call score of the fitted dose curve at least 0.9, where 1 is the maximum)
Method in brief: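 HepG2 human liver cells, transiently transfected with multiple GAL4-UAS reporter units, were dosed and read at 24 h by XTT as cell number. Loss of signal was fitted relative to DMSO negative control baseline.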

[17] = TOX21_p53_BLA_p2_viability: Viability Assessment in the Tox21 HCT-116 p53 Agonism Beta-lactamase Assay, Phase 2 (AID 2283591; active = hit-call score of the fitted dose curve at least 0.9, where 1 is the maximum;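 note: compound exposure lasted 16 h at 37 °C; actives lower the ATP signal meaning cytotoxicity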)
Method in brief: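 Cytotoxicity readout: CellTiter-Glo ATP luminescence, 30 min at room temperature, after the beta-lactamase read. Cells were HCT116 exposed 16 h at 37C to compounds pin-transferred at 217-fold dilution from DMSO stocks.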

[18] = molecular target: Cellular tumor antigen p53 (Homo sapiens) (UniProt P04637); assay: TOX21_p53_BLA_p2_ratio: Tox21 HCT-116 p53 Agonism Beta-lactamase Assay, Ratio, Phase 2 (AID 2283592; active = hit-call score of the fitted dose curve at least 0.9, where 1 is the maximum)
Chain of Cellular tumor antigen p53 (Homo sapiens) (P04637 whole entry, looked up): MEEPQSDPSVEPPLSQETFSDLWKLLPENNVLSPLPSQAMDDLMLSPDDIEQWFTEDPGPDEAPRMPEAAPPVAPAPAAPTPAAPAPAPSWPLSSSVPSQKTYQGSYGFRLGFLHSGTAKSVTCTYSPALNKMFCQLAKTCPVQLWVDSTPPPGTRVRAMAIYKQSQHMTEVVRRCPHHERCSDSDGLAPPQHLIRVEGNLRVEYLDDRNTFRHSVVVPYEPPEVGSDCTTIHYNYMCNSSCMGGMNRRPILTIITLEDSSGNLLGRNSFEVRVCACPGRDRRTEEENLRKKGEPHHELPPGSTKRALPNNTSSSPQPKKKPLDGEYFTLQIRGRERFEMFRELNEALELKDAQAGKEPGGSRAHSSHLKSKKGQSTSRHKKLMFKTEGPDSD
Method in brief: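 HCT116 cells carrying a p53-responsive beta-lactamase reporter were plated, incubated 5 h at 37C, then dosed with compounds in DMSO (217-fold dilution) for 16 h. CCF4-AM substrate was added for 2 h at room temperature; the 460/530 nm emission ratio gave gain-of-signal activity relative to DMSO.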

Measured: AC50

Chain of Nuclear factor erythroid 2-related factor 2 (Homo sapiens) (Q16236 whole entry, looked up): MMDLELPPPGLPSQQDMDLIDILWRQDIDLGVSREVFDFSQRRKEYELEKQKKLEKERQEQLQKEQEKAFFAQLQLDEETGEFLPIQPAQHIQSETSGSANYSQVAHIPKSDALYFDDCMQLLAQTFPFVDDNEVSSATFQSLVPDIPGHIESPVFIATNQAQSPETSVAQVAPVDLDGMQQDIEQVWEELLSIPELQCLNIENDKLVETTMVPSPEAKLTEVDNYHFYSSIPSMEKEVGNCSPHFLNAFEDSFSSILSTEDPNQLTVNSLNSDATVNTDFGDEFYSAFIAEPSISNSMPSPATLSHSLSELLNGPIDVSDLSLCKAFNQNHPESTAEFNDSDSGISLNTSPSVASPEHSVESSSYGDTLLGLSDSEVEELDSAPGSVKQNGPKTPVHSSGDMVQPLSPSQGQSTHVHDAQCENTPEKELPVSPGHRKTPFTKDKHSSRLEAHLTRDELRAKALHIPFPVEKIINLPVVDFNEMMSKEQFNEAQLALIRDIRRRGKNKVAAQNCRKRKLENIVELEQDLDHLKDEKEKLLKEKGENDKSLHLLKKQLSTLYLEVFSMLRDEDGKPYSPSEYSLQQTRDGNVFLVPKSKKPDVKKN
Chain of Signal transducer and activator of transcription 3 (Homo sapiens) (P40763 whole entry, looked up): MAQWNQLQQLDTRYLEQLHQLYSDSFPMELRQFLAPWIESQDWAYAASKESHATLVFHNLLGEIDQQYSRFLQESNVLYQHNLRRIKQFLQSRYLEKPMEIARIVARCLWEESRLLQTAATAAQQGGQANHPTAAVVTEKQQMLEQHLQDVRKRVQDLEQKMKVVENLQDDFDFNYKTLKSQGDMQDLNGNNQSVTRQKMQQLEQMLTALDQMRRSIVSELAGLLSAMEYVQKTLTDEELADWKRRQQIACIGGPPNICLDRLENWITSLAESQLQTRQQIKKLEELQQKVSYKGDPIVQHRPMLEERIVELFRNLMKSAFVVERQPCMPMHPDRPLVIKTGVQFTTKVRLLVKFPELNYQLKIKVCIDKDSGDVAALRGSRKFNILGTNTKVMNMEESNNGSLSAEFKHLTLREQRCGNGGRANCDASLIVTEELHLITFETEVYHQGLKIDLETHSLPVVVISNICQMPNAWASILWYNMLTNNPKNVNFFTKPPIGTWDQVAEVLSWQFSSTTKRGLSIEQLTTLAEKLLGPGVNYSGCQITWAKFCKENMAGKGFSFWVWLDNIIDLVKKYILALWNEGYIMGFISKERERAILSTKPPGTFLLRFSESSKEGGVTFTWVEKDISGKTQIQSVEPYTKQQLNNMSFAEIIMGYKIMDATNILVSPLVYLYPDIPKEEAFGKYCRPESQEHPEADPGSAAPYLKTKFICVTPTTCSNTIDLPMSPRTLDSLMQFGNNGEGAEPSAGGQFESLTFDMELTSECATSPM

CCCN(CCC)N=O
inactive: all assays above

Nn1cnnc1
inactive: all assays above

Cc1cc2c3c(c1)C(c1ccccc1)=N[C@@H](NC(=O)c1ccncc1)C(=O)N3CC2
active: [1] 50 µM | [3] 50 µM | [10] 22.7 µM | [11] 50 µM | [12] 4.99 µM
not listed: [16] | [17]
inactive: all other assays above

CC(C)(O)C(=O)Nc1ccc([N+](=O)[O-])c(C(F)(F)F)c1
inactive: [1] | [3] | [4] | [6] | [8] | TIMP1, TIMP1 (gene 7076) | [9] | [10] | [12] | [13] | [15] | [16] | [17] | [18]
active: [2] 0.0268 µM | [5] 0.0191 µM | [7] 0.0264 µM | [11] 0.0309 µM | [14] 0.0212 µM | [18] 69.3 µM

O=C(O)C(F)(F)C(F)(F)C(F)(F)C(F)(F)C(F)(F)F
active: [1] 14.9 µM | [5] 9.92 µM
not listed: [16] | [17]
inactive: all other assays above

ClC1=C(Cl)[C@]2(Cl)[C@@H]3[C@@H](Cl)[C@H]4O[C@H]4[C@@H]3C1(Cl)C2(Cl)Cl
active: [12] 2.1 µM | [17] 76.7 µM
inactive: all other assays above

Oc1ccc(Cl)cc1Cl
not listed: [16]
inactive: all other assays above

O=S(=O)(O)C(F)(F)C(F)(F)C(F)(F)C(F)(F)F
inactive: all assays above

Cc1cccc([N+](=O)[O-])c1
inactive: all assays above

c1cc2ccc3cccc4ccc(c1)c2c34
active: [12] 10.7 µM
inactive: all other assays above

Sc1ccccc1
inactive: [16]

Cc1ccccc1[N+](=O)[O-]
inactive: all assays above

CC(C)C(=O)OCC(C)(C)C(OC(=O)C(C)C)C(C)C (stereo not drawn)
not listed: [17]
inactive: all other assays above

Oc1c(Cl)c(Cl)c(Cl)c(Cl)c1Cl
inactive: [1] | [3] | [16] | [17]
active: [2] 6.48 µM | [4] 1.19 µM | [5] 3.96 µM | [6] 4.65 µM | [7] 12.3 µM | [8] 5.06 µM | TIMP1, TIMP1 (gene 7076) 14.9 µM | [9] 5.95 µM | [10] 3.94 µM | [11] 6.71 µM | [12] 3.76 µM | [13] 6.77 µM | [14] 6.22 µM | [15] 6.81 µM | [18] 8.58 µM and 1.98 µM
